# Sampled rows, rich in hits. Any-hit rate of the full collection: about 1.1%.
# HDAC3 inh = blocks human histone deacetylase 3. O15379. recombinant HDAC3, fluorogenic peptide/trypsin coupled, fluorescence. inhibition, % at 8.3 µM. 320,000 compounds, 0.15% hits. AID 2718; in the data active means inhibition above about 26%, passing the limit was not always enough
# Keap1 Nrf2 FP = inhibitors of human Keap1-Nrf2 protein-protein interaction; Q14145; Keap1 Kelch-Nrf2 peptide fluorescence polarization, 1536-well; inhibition, % at 9.4 µM; 340,000 compounds, 0.15% hits; AID 504523; in the data active means inhibition above about 12%;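 further: human Keap1 Kelch domain with fluorescein labeled Nrf2 9mer peptide probe; 0% = neutral control wells and 100% = peptide positive control; higher means more block of Keap1 binding to Nrf2 peptide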
# Casp6 inh = inhibitors of human caspase-6; P55212; purified caspase-6, Z-VEID-R110 cleavage fluorescence; inhibition, % at 12.5 µM; 350,000 compounds, 0.53% hits;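 active means mean inhibition across replicates at least about 35%, with every replicate also reaching that limit, limit read from the data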;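 further: 0% = median of neutral control wells and 100% = no fluorescence left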
# Target sequence (P55212 24-179 limits assumed): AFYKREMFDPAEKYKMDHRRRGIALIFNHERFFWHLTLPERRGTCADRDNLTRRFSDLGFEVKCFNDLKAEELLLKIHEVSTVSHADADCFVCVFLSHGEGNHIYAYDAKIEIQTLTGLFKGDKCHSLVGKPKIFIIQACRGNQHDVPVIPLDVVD
# Target sequence (P55212 194-293 limits assumed): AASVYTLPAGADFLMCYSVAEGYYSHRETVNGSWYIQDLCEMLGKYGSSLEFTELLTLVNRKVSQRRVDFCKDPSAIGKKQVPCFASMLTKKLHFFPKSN
# N-glyco inh = blocks N-linked glycosylation in D54 reporter cells | D54 ERlucT glycosylation luciferase reporter, 24 h; percent of 100 nM tunicamycin response | reporter increase, % at 12.5 µM | 360,000 compounds, 0.23% hits;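 active means mean luciferase reporter signal, scaled so untreated is 0 and the glycosylation-blocking control 100, at or above a set limit in every replicate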;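 further: luciferase carries N-glycosylation sites so blocking glycosylation raises the light; 0% = median of neutral control wells and 100% = median of 100 nM tunicamycin wells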
# NSD2 HMT inh = blocks human histone methyltransferase NSD2. O96028. NSD2 peptide methylation, AlphaScreen, 120 min. inhibition, % at 12.5 µM. 310,000 compounds, 0.54% hits; in the data active means inhibition above about 50%
# C-LANA FP = blocks KSHV LANA C-terminal domain binding to DNA; MBP-C-LANA/FAM-LBS DNA binding, fluorescence polarization; inhibition, % at 9 µM; 340,000 compounds, 0.078% hits; AID 504423;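 active means highest replicate inhibition at or above 60% at 9 µM, even if other replicates fall short; inactive means all replicates below 60% inhibition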;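 further: 0% = neutral control wells and 100% = 4 µM acridine orange control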
# Active calls of the source: *; ? = inconclusive; · = no result given; + = active, no number.
SMILES,HDAC3 inh,Keap1 Nrf2 FP,Casp6 inh,N-glyco inh,NSD2 HMT inh,C-LANA FP
CN(C)C(=O)c1cccc(-c2ccc([C@@H]3[C@H]4CN(C(=O)C5CCC5)CC(=O)N4[C@H]3CO)cc2)c1,·,·,-1.3,·,·,·
COc1ccc(C(=O)Nc2nc3c(s2)Cc2cc(OC)ccc2-3)cc1,4.2,-1.1,·,-0.6,11.5,0.1
CCC(C)NC(=O)C1(O)c2ccccc2NC(=O)N1c1ccc(C)c(C)c1 (stereo unspecified),-2.9,1.4,-2.4,0.6,0.2,2.5
C=CCN1C(=O)/C(=C/c2ccc(O)c(OC)c2)S/C1=N/c1nccs1,1.2,-1.5,·,0.4,-1.5,-4.5
Cn1cnc(Sc2ncnc3nc[nH]c23)c1[N+](=O)[O-],9.0,-3.8,-0.4,135.8*,·,-0.4
Cc1nn(CC(C)C)c(Cl)c1C(=O)N(c1ccc(Cl)cc1F)S(C)(=O)=O,2.8,-0.8,5.4,26.3*,-2.6,-1.4
CCOC(=O)c1c(NC(C)=O)sc2c(OCCN(CC)CC)c(Br)ccc12,-4.7,1.1,-9.6,85.4*,-1.5,-3.8
COc1cc(/C=C2/N=C(C3CCCCC3)OC2=O)cc(OC)c1OC,1.0,-4.9,·,-0.8,0.6,-0.3
CO[C@@H]1CN(C)C(=O)c2cc(NC(C)=O)ccc2OC[C@@H](C)N(Cc2ccccn2)C[C@H]1C,·,·,3.0,·,·,·
COc1ccc(NC(=O)Nc2ccc3c(c2)C(=O)N([C@H](C)CO)C[C@H](C)[C@H](CN(C)Cc2ccc4c(c2)OCO4)OCCCC[C@@H](C)O3)cc1,·,·,0.4,·,·,·
O=C(O)CN1C(=O)/C(=C\c2cc(Br)ccc2OCc2ccccc2Cl)SC1=S,5.0,-3.1,75.6*,1.2,5.8,10.8
CC(C)c1ccc(C2CC(=O)N3CN(C)CSC3=C2C#N)cc1 (stereo unspecified),0.7,2.4,·,1.3,·,-3.0
O=C(O)c1cccc(N2C(=O)c3cc([N+](=O)[O-])cc4cc([N+](=O)[O-])cc(c34)C2=O)c1,2.3,1.7,45.0*,-5.7,34.4,10.1
CCC(=O)N1CC2(C1)[C@@H](c1ccc(-c3ccc(F)cc3)cc1)[C@@H](CO)N2C(=O)CC,·,·,-6.6,·,·,·
CCC(=O)N[C@H]1C=C[C@H](CC(=O)NCc2ccccc2F)O[C@H]1CO,·,·,-1.7,·,·,·
C[C@@H]1CN([C@@H](C)CO)S(=O)(=O)c2ccc(C#Cc3ccccc3)cc2O[C@@H]1CN(C)C(=O)CN(C)C,·,·,0.1,·,·,·
CCCCCCC(=O)N(O)C1CC(=O)N(c2ccc(Br)cc2)C1=O (stereo unspecified),80.0*,-2.5,·,67.7*,·,-0.6
C=C(C)C(=O)Oc1ccc(N=Nc2ccc(C)cc2)ccc1=O,·,·,79.6*,9.5,13.1,·
O=C(COC(=O)c1ccc([N+](=O)[O-])s1)c1ccc[nH]1,-1.2,-4.0,99.2*,-0.8,-0.7,-2.3
CCOc1ccc(Nc2ccc(N)c(S(=O)(=O)O)c2)cc1,·,6.9,92.2*,0.6,·,87.9*
O=C(NN1C(=O)C2CC=C(Cl)CC2C1=O)c1ccncc1 (stereo unspecified),-0.2,2.6,46.8*,0.0,22.0,14.4
Cc1ccc(S(=O)(=O)N(C)C[C@H]2Oc3ccc(NS(=O)(=O)c4c(C)noc4C)cc3CC(=O)N([C@H](C)CO)C[C@H]2C)cc1,·,·,-3.8,·,·,·
O=C(O)c1ccc(N2C(=O)c3cccc4c(C(=O)O)ccc(c34)C2=O)cc1,5.7,0.9,53.4*,1.7,2.7,31.5
O=C(O)C1=CCC=CC1C(=O)O (stereo unspecified),·,·,67.5*,1.0,16.0,·
C/C(=N\Nc1ccc(Cl)c(C(=O)O)c1)c1cccs1,-2.3,-1.3,4.2,0.5,11.5,3.7
SMILES,HDAC3 inh,Keap1 Nrf2 FP,Casp6 inh,N-glyco inh,NSD2 HMT inh,C-LANA FP
O=C(c1ccncc1)N1CCCCN2[C@H](C1)[C@H](c1ccc(C#Cc3ccccn3)cc1)[C@@H]2CO,·,·,36.6*,·,·,·
Cc1ccc(N2NC(=O)/C(=C/c3ccc(-c4ccc(Cl)c(C(=O)O)c4)o3)C2=O)cc1,4.0,-0.1,22.4,-0.3,19.6,1.1
NS(=O)(=O)c1ccc(NC(=O)/C=C/c2ccco2)cc1,11.3,-4.2,54.1*,3.4,19.2,3.1
COCCNS(=O)(=O)c1cc(-c2nn(C)c(=O)c3ccccc23)ccc1C,3.2,0.5,·,3.4,3.1,2.0
CC(=O)n1c(-c2ccccc2)c(CO)c2ccccc21,2.9,-8.4,-3.5,0.5,·,1.0
Cc1noc(C)c1S(=O)(=O)Nc1ccc2c(c1)C(=O)N([C@@H](C)CO)C[C@@H](C)[C@@H](CN(C)C(=O)CCC(F)(F)F)OCCCC[C@@H](C)O2,·,·,1.2,·,·,·
Cc1ccc(S(=O)(=O)n2nc(OC(=O)c3ccco3)cc2N)cc1,58.2*,-3.4,·,4.3,7.5,-1.1
Cc1cc(C)n(CC(=O)NNC(=O)CCNC(=O)c2ccccc2Cl)n1,-0.4,2.2,1.8,0.6,0.9,0.5
c1ccc2c(-c3nc4ccccc4[nH]3)cccc2c1,·,·,-2.2,28.4*,-1.8,·
CCCCn1c(/N=C/c2c[nH]c3ccccc23)nc2ccccc21,31.0*,-2.1,·,0.0,-0.9,2.1
CCC(=O)NC(NC(=S)Nc1ccccc1Br)C(Cl)(Cl)Cl (stereo unspecified),?,3.8,58.5*,-2.9,·,1.0
O=C1C(=NO)CCc2ccccc21,·,-4.3,67.9*,2.8,77.2*,-1.3
CC(=O)CSc1ncnc2nc[nH]c12,-3.2,-3.8,·,5.3,-6.0,-0.2
CN(C)c1ncc(C2=C(Cl)C(=O)C(N3CCCC3)=C(Cl)C2=O)s1,5.8,-0.2,·,0.7,56.9*,14.5
CC(C)(C)S(=O)N1Cc2cc(C(=O)N3CCc4ccccc4C3)nc(-c3cccc(-c4cccnc4)c3)c2[C@@H]1CCO (stereo partly specified),·,·,41.6*,2.2,·,·
C[C@@H]1CN([C@H](C)CO)C(=O)Cc2cc(NC(=O)C3CCCCC3)ccc2O[C@@H]1CN(C)S(=O)(=O)c1cn(C)cn1,·,·,1.5,·,·,·
Nc1ccc(OC(=O)Nc2ccc(O)cc2)cc1,5.6,-3.6,60.8*,3.9,25.3,0.4
O=C(CSc1ccsc1[N+](=O)[O-])Nc1cccc(F)c1,·,-1.3,40.6*,3.3,4.8,10.1
CCC(=O)N[C@H]1C=C[C@H](CC(=O)NCc2ccccc2F)O[C@@H]1CO,·,·,0.2,·,·,·
COc1cc(C(=O)O/N=C2\C=CC(=O)C(C)=C2)cc(OC)c1OC,62.4*,-23.9,·,-1.8,-0.1,0.2
Cn1nc(-c2ccc(Cl)cc2)c2cc(C(=O)NCCCN3CCOCC3)sc21,-34.9,-4.3,·,33.4*,·,-3.4

# Screening data deposited in PubChem BioAssay by Broad Institute.
